Experimental findings from PubChem BioAssay AID1220 (Sanford-Burnham Center for Chemical Genomics, 2008) are described below.

Hit rate of the full screen: of about 190,000 compounds, about 1,300 (0.68%) were called active. Cut-off read from the data, not from the text of the source: active = inhibition above about 50%; inactive = the rest. Shown is part of a subset that was picked to be rich in actives.

One may read the inhibition as the relative decrease from the control value, in per cent.

Chain of Mannose-6-phosphate isomerase (Homo sapiens) (P34949 whole entry, looked up): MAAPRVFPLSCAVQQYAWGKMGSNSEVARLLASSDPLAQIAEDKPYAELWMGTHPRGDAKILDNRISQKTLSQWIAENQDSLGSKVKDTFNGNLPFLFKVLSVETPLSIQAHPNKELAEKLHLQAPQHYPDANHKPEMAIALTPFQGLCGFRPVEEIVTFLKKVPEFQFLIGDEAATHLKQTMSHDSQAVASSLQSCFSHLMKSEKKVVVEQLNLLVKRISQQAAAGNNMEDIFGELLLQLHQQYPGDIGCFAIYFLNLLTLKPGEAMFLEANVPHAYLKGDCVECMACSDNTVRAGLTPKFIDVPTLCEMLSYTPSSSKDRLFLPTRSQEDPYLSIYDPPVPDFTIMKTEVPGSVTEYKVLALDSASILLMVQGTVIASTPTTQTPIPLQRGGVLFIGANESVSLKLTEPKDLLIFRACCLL

This assay has as its target Mannose-6-phosphate isomerase (Homo sapiens) (UniProt P34949). As to the kind of experiment: human PMI inhibitors, high substrate, primary screen, biochemical, fluorescence intensity, high mannose 6-phosphate (AID 1220). The following applies: recombinant PMI enzyme, coupled fluorescence intensity; at 20 µM; stronger effect = higher value.
Consider `Cc1nc2c([N+](=O)[O-])c(C)c(C)cc2[nH]1`, for which the inhibition was 4.2% (inactive).
The figure for `Cc1cccc(N2CCN(C(=S)Nc3ccc4nc(N5CCN(C)CC5)cc(C)c4c3)CC2C)c1` (stereo not given) is 17.5% (inactive); for `O=S(=O)(Nc1cc(Sc2cccc3cccnc23)c(O)c2ccccc12)c1ccc(F)cc1` it is 51.1% (active).
The figure for `CCOC(=O)c1sc(NC(=O)c2ccccc2F)c(C(N)=O)c1C` is 56.6% (active); for `CCn1c(Cc2ccccc2)nnc1SCC(=O)c1cccc([N+](=O)[O-])c1` it is 5.6% (inactive); for `CCOC(=O)c1ccccc1N/C=C1\CCCCC1=O` it is -11.5% (inactive).
The figure for `COc1ccc(CC(=O)NC2CC(C)(C)NC(C)(C)C2)cc1` is -9% (inactive); for `O=C(CCCCCn1c(=O)[nH]c2ccccc2c1=O)N1CCN(Cc2ccc3c(c2)OCO3)CC1` it is -4% (inactive).
On to `CC1(C(=O)O)Sc2[nH]c(=O)sc2C2c3ccccc3OC(=O)C21` (stereo not given), for which the inhibition was 14.1% (inactive).
For `O=C(CNc1ccccc1)c1ccc([N+](=O)[O-])cc1`, the inhibition was -90.7% (inactive).
The figure for `Cc1ccc(OCC(=O)N/N=C\c2cn(C)c3ccccc23)c([N+](=O)[O-])c1` is 14% (inactive).
The figure for `CN1CC(=O)N(CC(=O)N2CCC(Cc3ccccc3)CC2)C1=O` is -3.5% (inactive).
Take `CC(C)CN(Cc1c(O)ccc2c3c(c(=O)oc12)CCC3)CC(C)C`: the inhibition is 10% (inactive).
The figure for `Cc1ccccc1-c1nc(CN(Cc2c(C)nn(C)c2C)C2CC2)c(C)o1` is 5.6% (inactive).
The result for `CC1=CC(C)(C)Nc2ccc(OC(=O)c3cccnc3)cc21` reads 16% (inactive); that for `CCN(CC)S(=O)(=O)c1cccc(C(=O)N/N=C/c2cccc(O)c2O)c1`, 53.1% (active).
Take `Cc1nnc(N/N=C/c2ccc(-c3ccccc3F)o2)n1N`: the inhibition was 33.4% (inactive).
The figure for `CC1CCC(NC(=O)Cn2cc3c(n2)CCCC3)CC1` (stereo not given) is 3.7% (inactive); for `CCOC(=O)C(Cc1ccc(Cl)cc1Cl)c1ccno1` (stereo not given) it is 0.3% (inactive); for `Nc1cc(OCC(F)(F)F)cc(OCC(F)(F)F)c1` it is 56.9% (active).
Take `N#C/C(=C\c1cn(Cc2ccccc2)c2ccccc12)C(=O)NCc1ccco1`: the inhibition is 15.2% (inactive).
The result for `Cc1ccc(NC(=S)NN(C)c2cc(C)nc(C)n2)cc1` reads -11% (inactive); that for `CCOC(=O)Nc1sc2c(c1C(N)=O)CCC(C)C2` (stereo not given), -7.3% (inactive); that for `COc1ccc(CCNC(=O)CS(=O)(=O)c2cn(CC(=O)N3CCOCC3)c3ccccc23)cc1OC`, 51.4% (active).
On to `O=C(c1cc(C(=O)c2ccco2)cc(C(=O)c2ccco2)c1)c1ccco1`, for which the inhibition is 6.2% (inactive).
Turning to `CCc1ccc(OCC(=O)OCC(=O)c2ccc3c(c2)NC(=O)CO3)cc1`, the inhibition was 5% (inactive).
For `CNC(=O)C(=O)NCCCN1CCOCC1`, the inhibition was -4.4% (inactive).
The result for `CCC(=O)Nc1cccc(NC(=O)COc2ccc(OC)cc2)c1` reads 6.7% (inactive); that for `Cc1cccc(NC(=O)Cn2nnc(-c3ccc(CN4CCCC4)cc3)n2)c1C`, 0.5% (inactive).
The figure for `COc1cc(/C=C2\SC(c3ccc(C)cc3)=NC2=O)ccc1O` is 9.3% (inactive); for `COc1ccc(NC(=O)C(c2cc3c(cc2[N+](=O)[O-])OCO3)N(C)Cc2ccccc2)cc1` (stereo not given) it is 54.8% (active).
As to `CCOC(=O)c1cccc(NC(=O)CCc2ccccc2)c1`, the inhibition is -0.6% (inactive).
The figure for `CN1CCc2c(sc3c2C(=O)NC(c2ccccc2)N3)C1` (stereo not given) is 33% (inactive); for `Cc1ccc(-n2c(-c3ccncc3)n[nH]c2=S)c(C)c1` it is 3.7% (inactive).
Regarding `O=C(Cn1nnc(-c2ccccc2F)n1)Nc1cccc2ncccc12`, the inhibition is -0.5% (inactive).
For `Clc1cccc(-c2ccc(C=Nc3ccc(N4CCOCC4)cc3)o2)c1`, the inhibition is 33.8% (inactive).
The result for `O=C(CCc1ccccc1)NNC(=O)C1CCCCC1` reads -4.6% (inactive); that for `CC(=O)c1cccc(NC(=O)/C(=C\c2cccnc2)NC(=O)c2ccco2)c1`, -6.2% (inactive).
In the case of `CC1OC(Nc2cccc3ccccc23)C(O)C(O)C1O` (stereo not given), the inhibition was 60.5% (active).
With `Cc1ccc2nc(-c3ccccc3)c(CN3CCOCC3)n2c1`, the inhibition is -1% (inactive).
The result for `Cc1ccc(NC(=S)Nc2ccc3cn[nH]c3c2)cc1` reads 57.8% (active); that for `O=C(CCN1CCN(S(=O)(=O)c2ccc(Br)cc2)CC1)Nc1ccccc1F`, -6.1% (inactive).
The figure for `COc1ccc(/C=N/NS(C)(=O)=O)c(OC)c1` is 8.2% (inactive).
Turning to `COc1ccc(N=C2C(=O)Nc3ccccc32)cc1`, the inhibition was 43% (inactive).
Turning to `c1ccc(Nc2cccc(Nc3ccccc3)c2)cc1`, the inhibition is 29.3% (inactive).
Regarding `O=c1cc(-c2ccccc2)c2ccccc2[nH]1`, the inhibition was 10% (inactive).
The result for `COCCn1c(C)cc(C(=O)COc2ccc(C)nc2[N+](=O)[O-])c1C` reads 51.6% (active); that for `CCn1cc(Cl)c(C(=O)Nc2nc3ccccc3n2CCN2CCCCC2)n1`, -2.9% (inactive); that for `CC(=O)OCc1c(F)c(F)c(-n2nc(C)cc2C)c(F)c1F`, 1.5% (inactive).
In the case of `COC(=O)c1ccccc1NC1OC(=O)c2ccccc21` (stereo not given), the inhibition is 8.6% (inactive).
The result for `CC(C)CSc1n[nH]c(N)n1` reads -6.6% (inactive); that for `CSc1nc2ccccc2n1CC(=O)N1CCCCC1`, 8.7% (inactive); that for `O=C(Oc1cccc2cccnc12)c1cccc(-n2cnnn2)c1`, 27.9% (inactive).
The figure for `CC(CCc1ccccc1)NC(=O)CN1CCN(c2ccc(O)cc2)CC1` (stereo not given) is 65.2% (active); for `Oc1ccc(NCc2ccccc2OCc2ccccc2)cc1` it is 47.7% (inactive); for `CCOc1cc(NC(=O)c2cccs2)c(OCC)cc1NC(=O)CCC(=O)NCCN1CCOCC1` it is 10.6% (inactive).
The result for `COc1cc(C2C3C(=O)N(Cc4ccccc4)C(=O)C3ON2c2ccccc2)cc(OC)c1O` (stereo not given) reads 54.2% (active).
As to `CCN(CC)c1ccc(C=Nc2cc(C)cc(C)c2)c(O)c1`, the inhibition was 52.8% (active).
The figure for `O=C(NCc1ccccc1)C1=C[C@@H](c2coc3ccccc3c2=O)C[C@@H](OCCCCO)O1` is 8.5% (inactive); for `N#CCSc1nnc(C2CCCCC2)n1-c1ccccc1` it is 11.9% (inactive); for `Cc1ccc(S(=O)(=O)N2CCN(S(=O)(=O)N3CCCCC3)CC2)cc1` it is 10.1% (inactive).
The figure for `S=C(NCCc1ccccc1)Nc1cccc2cnccc12` is 57.3% (active); for `CCOc1cc(N2CCOCC2)c(OCC)cc1NC(=O)CSc1n[nH]c(N)n1` it is 37.1% (inactive); for `CCN1CCN(C(=O)Nc2ccc(OC)cc2OC)CC1` it is 34.3% (inactive).
The result for `Cc1ccnc(NS(=O)(=O)c2ccc(NC(=O)C3COc4ccccc4O3)cc2)n1` (stereo not given) reads -9.4% (inactive); that for `Nc1ccc2c(c1)C/C(=C/c1ccco1)C2=O`, -39.6% (inactive); that for `CCOC(=O)c1sc2ncnc(N3CCN(CC)CC3)c2c1C`, -2.6% (inactive).
For `COc1cccc(-c2nnc(SCC(=O)Nc3cc(C)on3)n2C)c1`, the inhibition was -5.8% (inactive).
The result for `N#CC(C#N)=C1C=C2C=C(N3CCOCC3)CCC2CC1` (stereo not given) reads 55.3% (active); that for `S=C(Nc1ccc2c(c1)OCCO2)Nc1ccc2c(c1)OCO2`, 62.7% (active); that for `COc1cc(/C=C(\C#N)c2nc3ccccc3s2)ccc1OCC(=O)Nc1ccccc1`, -0.3% (inactive).
The result for `Cc1cccc(N=Cc2[nH]c3ccc(Br)c(Cl)c3c2O)c1` reads -1.9% (inactive); that for `COCCNC(=O)NC(=O)CN1CCCc2ccccc21`, 6.7% (inactive).
For the compound `CCCCC(=O)Nc1ccc(NC(=S)NC(=O)c2cccs2)cc1OC`, the inhibition is 14.4% (inactive).
Turning to `Fc1ccccc1CNc1cc(Cl)cc(Cl)c1`, the inhibition is 5.3% (inactive).
Take `CCOc1cc(N2CCOCC2)c(OCC)cc1NC(=O)c1nc2nc(C)cc(C)n2n1`: the inhibition was 14.6% (inactive).
Turning to `COc1cc([N+](=O)[O-])ccc1NC(=O)CCCOc1cccc(C)c1C`, the inhibition is 9.2% (inactive).
The result for `COc1ccc(OC)c(C2CC(=O)N3CN(c4ccccc4F)CSC3=C2C#N)c1` (stereo not given) reads 17.1% (inactive); that for `CCOc1cc(-c2conc2N)cc(OCC)c1OCC`, 4.6% (inactive); that for `Cc1ccc(OCc2n[nH]c(=S)n2N)cc1C`, 9.3% (inactive).
The figure for `O=C(O)c1cc2c(ccc3ccccc32)o1` is 9.6% (inactive); for `COc1ccc(NC(=O)c2ccco2)cc1S(=O)(=O)N1CCOCC1` it is -7.3% (inactive); for `O=C(O)CCNS(=O)(=O)c1ccccc1Br` it is -4% (inactive).
Regarding `C/C(CC(=O)Nc1cccc(Cl)c1Cl)=N\NC(=O)c1ccccc1Br`, the inhibition was 50.8% (active).
As to `Nc1nc(SCC(=O)NCCCO)nc2sc3c(c12)CCC3`, the inhibition is 57% (active).
Turning to `CC1C(C#N)=C(N)OC2=C1C(=O)CC(c1ccccc1)C2` (stereo not given), the inhibition is 10.5% (inactive).
The figure for `CC(C)NS(=O)(=O)c1ccc(NC(=S)NC(=O)c2cccc([N+](=O)[O-])c2)cc1` is -2.9% (inactive).
The result for `Cc1cccc(/C=N\Nc2nnc(-c3ccccc3)c(=O)[nH]2)c1` reads 7.5% (inactive); that for `O=C(O)c1ccc(COc2ccc3ccccc3c2/C=C2/NC(=O)N(c3ccccc3)C2=O)cc1`, 22.6% (inactive).
With `COc1ccc(CN2CCN(Cc3ccc(C)cc3)C(CCO)C2)cc1OC` (stereo not given), the inhibition was -5.7% (inactive).
The figure for `Cc1oc(/N=C/c2ccc(Cl)cc2Cl)c(C#N)c1C` is -5.8% (inactive); for `O=[N+]([O-])c1ccccc1S(=O)(=O)N1CCN(Cc2ccsc2)CC1` it is 7.8% (inactive); for `Cn1c(Cn2c(=O)sc3ccccc32)nnc1SCc1cccc(F)c1` it is -7.7% (inactive).
The figure for `CCOC(=O)c1nn(-c2ccc(F)cc2)c(=O)c2c(N)scc12` is 62.3% (active).
The result for `Cc1cc(C)c(S(=O)(=O)n2nc(C)c(Br)c2C)c(C)c1` reads -6.9% (inactive); that for `CC(=O)c1ccc(N2CCN(C(=O)c3ccc(Br)cc3)CC2)c(F)c1`, 55.1% (active); that for `CC(C)c1ccc(OC(=O)NCCO)cc1`, 9.1% (inactive).
Consider `CNC(=O)CSc1nnnn1-c1cc(C)ccc1C`, for which the inhibition was 5.1% (inactive).
The result for `COc1cccc(C(=O)Nc2cccc(-c3ccc4nncn4n3)c2)c1OC` reads -2.3% (inactive); that for `COc1cccc(C(=O)NC(=S)Nc2ccc3oc(=O)ccc3c2)c1`, 4.1% (inactive).
